# In all, about 9,900 sequences were measured (“r (bound/input frequency ratio)”: median about 0.7, highest 2% from about 6.5 on). Only a selection was taken, and the highest values are over-represented in it overall.
# B1: ENSMUSG00000022095.66|Fam160b2 (ssRNA)
# RNA: GGGAGUUCUACAGUCCGACGAUCGCUUCGAUAUCCGCAUGCUAACAACUCCAGGGGCCAGGGAGAUGAACUGCUGUCUUUGAGGCUGGCUAAAAAAACAAUCCAGUCCAGAGAGAUGGGGAGGGGGGGAGCAAGAACCCUGUCUGUUACAUUAGGUAUCAUGGAAGCUGCUAAGACUCGGCAGGUUUCUCCGAGGCUUCACGAACAGUAGUGGAGGAGACAGAGGAGGAGGCUGAGGGGAAGCCCCCUCUUCCUGCUCUACCCUCCUGGAGGCUGUUGCAAAAUUCCCAACUGCCUCCUGGCACUCUUGCGGUCGCACUAGUGUGGAAUUCUCGGGUGUCAAGG
# B2: ENSMUSG00000004113.466|Cacna1b (ssRNA)
# RNA: GGGAGUUCUACAGUCCGACGAUCGCUUCGAUAUCCGCAUGCUAUGAAGGUUUGUCGCAAAAAUUUAUAUUUAACAGUGUUGAGAGAGAGAGAGAGAGAGCGAGAGAGAGAGAGAUCCAGUCAUGCAACACAAAUGGGAUCUACUUUUAAACAACAGUCCUUUGACUAGUUUGCUGCCUGAAUAAUAUUUACAAACUAAACUUUGGAUUCUGCUCUUGUUUCUACAAUGAUUUUUUGUAUAAAGCAAAGUCCUUGGAUUAAAUAAAAACAACCCAAAAAAAAAAUCAAAAUCAAAACCCAGGAUCUCUUGCGGUCGCACUAGUGUGGAAUUCUCGGGUGUCAAGG
# B3: ENSMUSG00000031028.203|Tub|203:207;209:214 (ssRNA)
# RNA: GGGAGUUCUACAGUCCGACGAUCGCUUCGAUAUCCGCAUGCUAUCCUUUCUCUUCCCAGUUCCAGAGAUGAAACCCCUCCGAGUUAAUGUAUAAGGUUGGAAACCUUUCAGUAGGGAAUCAGGCAGUUCCCUGUUGAAAGUUGUCUGAGUUUUUGCACACCAUUCUGAUCUGAUGUGGCCUGUGCCUGGCUCCUCUAUGAGGACUUCGAGCUGUGCACAGACCUUAGCAGGACCACUGCACACUUACACACACACACACAGGCAGCCCAAGGGUUCUGGGGCUGGGCUUGGACACGCCCUCCACUCUUGCGGUCGCACUAGUGUGGAAUUCUCGGGUGUCAAGG
# B4: ENSMUSG00000061578.408|Ksr2 (ssRNA)
# RNA: GGGAGUUCUACAGUCCGACGAUCGCUUCGAUAUCCGCAUGCUAAUCAGUCUCUUCCCGGAGGAAGCAUCCGGGGGAAAUGUAUUCCUUCGCCCUGCAAGGAGCCAAUGGGAAGAGAGGGGACCAUAUAGUUAGAGACAUUCCCUACCCCCCGACCACUGACCCGUCCAGACCCUCGCUUCUUACAAUGCCUCUUCUUCUGCCAGACCAGCCACCUGCCCCACUAACACCAAAUGGCUUCUGUCCCUGCUUCACGUUGCAAAUCCUUCAAGACAGAAGUUUCAGAGGGGAUAGUUCCUUCUAACCUCUUGCGGUCGCACUAGUGUGGAAUUCUCGGGUGUCAAGG
# Biological target: TDP-43 (Homo sapiens, UniProt Q13148 1-414)
# Sequence (Q13148 whole entry): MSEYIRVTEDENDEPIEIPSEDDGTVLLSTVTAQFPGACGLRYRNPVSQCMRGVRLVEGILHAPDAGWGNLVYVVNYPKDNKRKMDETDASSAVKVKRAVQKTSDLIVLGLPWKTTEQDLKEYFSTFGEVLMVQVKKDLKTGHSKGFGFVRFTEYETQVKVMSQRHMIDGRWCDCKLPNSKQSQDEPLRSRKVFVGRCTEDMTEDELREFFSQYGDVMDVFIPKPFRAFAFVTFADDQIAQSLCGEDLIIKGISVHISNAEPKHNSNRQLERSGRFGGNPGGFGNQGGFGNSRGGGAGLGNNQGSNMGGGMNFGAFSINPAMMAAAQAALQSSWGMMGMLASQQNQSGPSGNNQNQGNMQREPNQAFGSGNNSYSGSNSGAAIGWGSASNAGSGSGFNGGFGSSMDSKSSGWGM
# Assay: RNA Bind-n-Seq with designed 260-mer pool; 25 mM Tris-HCl, 150 mM KCl, 3 mM MgCl2, BSA (printed 500 mg/mL), 20 units/mL SUPERase IN; pH not stated; 500 nM RNA pool, 1 h, 4 C; TDP-43 5, 50, 500 nM; high values mean tight binding
# Details: protein: recombinant; tags: SBP (GST cleaved off with PreScission; pGEX-GST-SBP)
# Outline: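 Streptavidin beads captured recombinant SBP-tagged TDP-43 at 5, 50 or 500 nM, and the beads were incubated for 1 h at 4 °C with 500 nM of an in vitro-transcribed pool of 260-nt 3′ UTR oligos in 25 mM Tris-HCl, 150 mM KCl, 3 mM MgCl2, BSA and SUPERase IN. After washing, bound RNA was eluted with biotin, reverse transcribed, PCR-amplified and sequenced. Binding is reported as R, the mapped-read-normalized abundance of each oligo in the bound sample divided by its abundance in the input. Two independent protein batches served as duplicates.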
row,Binder,binding signal
1,B1,0.965 R (bound/input frequency ratio)
2,B2,0.589 R (bound/input frequency ratio)
3,B3,1.57 R (bound/input frequency ratio)
4,B4,1.09 R (bound/input frequency ratio)

# From article PMC12864922, “TDP-43 directly inhibits mRNA accumulation in neurites through modulation of mRNA stability”
